Shown are actives, neighbours in structure and some others; about 1.8% of the full set was active somewhere.
VLA-4 antagonist – inhibitors of LDV-FITC binding to Mn2+-activated VLA-4, primary screen, Jurkat cells | inhibition, % at 10 µM (by protocol) | LDV-FITC binding with Mn2+, flow cytometry; 100% = Mn2+-driven binding gain fully reversed | AID 529, 2006 | actives 0.2% (n = 24,000) | Integrin alpha-4 (Homo sapiens), P13612;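 active = inhibition above 50%; inconclusive = compound itself fluorescent, judged against control cell fluorescence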;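 note: 0% = Mn2+ stimulated cells lacking compound and 100% = ligand binding without Mn2+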
Jurkat autofluor – compound autofluorescence on Jurkat cells, primary screen, artefact control for VLA-4 allosteric ligand project, cell-based, flow cytometry; stronger effect = higher value; 1 = vehicle-only cell background; fluorescence ratio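 (tested at 10 µM compound in the well)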; actives 0.61% (n = 24,000); AID 576, 2007;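 active = fluorescence ratio above 2.44, which is 1 plus 3 SD of all ratios; inconclusive = signal too bright to measure linearly, ratio around 10 or more; inactive = fluorescence ratio below 2.44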;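 note: green fluorescence of cells measured with 488 nm excitation and 530 nm emission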
VLA-4 allo ag – enhancers of LDV-FITC binding to VLA-4 integrin, primary screen, Jurkat cells, flow cytometry; Integrin alpha-4 (Homo sapiens), P13612; activation, % at 10 µM (by protocol); 24,000 tested, under 10 active;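 active = fluorescent ligand binding to cells raised by more than 40% of the manganese-induced maximum; inconclusive = compound's own fluorescence above 85% of the ligand control signal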;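 note: 0% = ligand binding without compound and 100% = manganese-stimulated maximal binding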
FPR binder – human FPR ligands by binding competition, primary screen, cell-based, FPRL1 counter-screen, flow cytometry | inhibition, % (concentration not given with the values) | FPR-expressing cells, fluorescent ligand binding | actives 0.74% (n = 24,000);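 note: 0% = buffer wells and 100% = receptor blocker peptide wells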
Target sequence (P21462 whole entry, looked up): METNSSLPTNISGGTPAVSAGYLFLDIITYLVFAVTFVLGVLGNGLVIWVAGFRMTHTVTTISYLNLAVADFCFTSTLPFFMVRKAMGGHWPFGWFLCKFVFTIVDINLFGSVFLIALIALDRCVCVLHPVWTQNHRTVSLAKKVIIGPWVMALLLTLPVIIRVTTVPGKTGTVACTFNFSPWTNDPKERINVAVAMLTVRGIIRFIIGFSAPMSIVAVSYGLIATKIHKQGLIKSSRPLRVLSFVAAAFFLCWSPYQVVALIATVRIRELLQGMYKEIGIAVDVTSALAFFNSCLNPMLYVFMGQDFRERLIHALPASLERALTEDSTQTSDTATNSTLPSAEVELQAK
FPRL1 binder – human FPRL1 ligands by binding competition, primary screen, cell-based, FPR counter-screen, flow cytometry; N-formyl peptide receptor 2 (Homo sapiens), P25090; FPRL1-expressing cells, fluorescent ligand binding inhibition; inhibition, % (test concentration not listed); actives 0.3% (n = 24,000); AID 441, 2006;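 note: 0% = buffer alone and 100% = receptor blocker peptide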
* = called active by the depositor. Cut-off read from the data, not from the text of the source, unless noted: active = inhibition above about 30%; inconclusive = no clear call, values can overlap the other calls; inactive = below that.

`COc1ccc(C2C(C(=O)c3cccs3)=C(O)C(=O)N2c2nnc(C)s2)cc1OC` (configuration not stated) gave FPR binder 36* and FPRL1 binder 27.
O=C(OCC#CCSc1nc2ccccc2s1)c1ccco1 was read as VLA-4 antagonist -28, Jurkat autofluor 1, VLA-4 allo ag 6, FPR binder -5 and FPRL1 binder 2.
`CCC(=O)N1CCNC(=O)C1CC(=O)Nc1ccc(C)c(Cl)c1` (configuration not stated) gave VLA-4 antagonist 52*, Jurkat autofluor 1, VLA-4 allo ag -9, FPR binder 0 and FPRL1 binder 10.
Screening Cc1cccc(N2CCN(C(=O)c3cc4c(=O)n(C)c5ccccc5c4n3C)CC2C)c1 (configuration not stated) returned VLA-4 antagonist inconclusive, Jurkat autofluor 1.4, VLA-4 allo ag inconclusive, FPR binder -1 and FPRL1 binder -3.
Screening CC1(C(=O)NC2CCCC2)CCC(=O)N1Cc1ccccc1 (configuration not stated) returned VLA-4 antagonist 9, Jurkat autofluor 1.2, VLA-4 allo ag 4, FPR binder -4 and FPRL1 binder 2.
Screening COc1ccc(C)cc1NC(=O)C1CCCCC1C(=O)O (configuration not stated) returned FPR binder 32* and FPRL1 binder 26.
Screening Cc1ccc(C(=O)CSc2nnc(CNc3ccc(C)cc3C)o2)cc1 returned VLA-4 antagonist -31, Jurkat autofluor 1.1, VLA-4 allo ag 4, FPR binder -12 and FPRL1 binder 2.
For CC1CCN(S(=O)(=O)c2ccc3c(c2)oc(=O)n3CC(=O)NCc2ccc3c(c2)OCO3)CC1 the results were VLA-4 antagonist 3, Jurkat autofluor 1.1, VLA-4 allo ag 0, FPR binder 39* and FPRL1 binder -4.
`O=S(=O)(c1ccc(OCC(O)CN2CCc3ccccc3C2)cc1)N1CCOCC1` (configuration not stated) gave VLA-4 antagonist 2, Jurkat autofluor 1, VLA-4 allo ag 0, FPR binder 0 and FPRL1 binder -4.
For CCOc1ccccc1Oc1c(C)oc2cc(OC(=O)c3ccco3)ccc2c1=O the results were FPR binder 79* and FPRL1 binder -4.
Screening CCCOc1ccc(C(CC(=O)O)NC(=O)C23CC4CC(CC(C4)C2)C3)cc1 (configuration not stated) returned VLA-4 antagonist 113*, Jurkat autofluor 1.1 and VLA-4 allo ag -26.
`Cc1ccc(NC(=O)CC2Nc3ccccc3NC2=O)cc1Cl` (configuration not stated) gave VLA-4 antagonist inconclusive, Jurkat autofluor 6.7*, VLA-4 allo ag inconclusive, FPR binder -1 and FPRL1 binder -1.
COc1cccc(C2/C(=C(/O)c3ccncc3)C(=O)C(=O)N2CCCN2CCOCC2)c1OC (configuration not stated) was read as FPR binder -11 and FPRL1 binder 6.
Screening CCOc1ccc(C2C(C(=O)c3ccco3)=C(O)C(=O)N2CCCn2ccnc2)cc1 (configuration not stated) returned FPR binder 70* and FPRL1 binder 1.
`C=CCOc1ccc(C2C(C(=O)c3cccs3)=C(O)C(=O)N2c2nnc(C)s2)cc1` (configuration not stated) gave FPR binder 43* and FPRL1 binder 21.
`COc1cccc(-c2nc(CS(=O)(=O)CC(=O)NCCC(C)C)c(C)o2)c1` gave VLA-4 antagonist 22, Jurkat autofluor 1, VLA-4 allo ag 0, FPR binder 34* and FPRL1 binder 2.
Screening O=C(CN1C(=O)COc2ccccc21)N(Cc1cccnc1)Cc1ccccc1F returned VLA-4 antagonist -4, Jurkat autofluor 0.97, VLA-4 allo ag -3, FPR binder -3 and FPRL1 binder -1.
For Cc1ccc(C)c(-n2c(CNC(=O)c3ccco3)nnc2SCC(=O)N2CCc3ccccc32)c1 the results were VLA-4 antagonist 2, Jurkat autofluor 1, VLA-4 allo ag 0, FPR binder 55* and FPRL1 binder 0.
Cc1ccc(C)c(N2CCN(C(=O)c3cc(S(=O)(=O)N4CCOCC4)ccc3F)CC2)c1 was read as VLA-4 antagonist inconclusive, Jurkat autofluor 1.1, VLA-4 allo ag inconclusive, FPR binder -2 and FPRL1 binder -5.
For COCCn1cc(C(=O)N2CCC(C)CC2)c2c3ccccc3n(C)c2c1=O the results were VLA-4 antagonist 6, Jurkat autofluor 1.1, VLA-4 allo ag 1, FPR binder 4 and FPRL1 binder 1.
Screening ON1C2CCCCC2N(O)C1c1c(F)c(F)c(F)c(F)c1F (configuration not stated) returned VLA-4 antagonist -6, Jurkat autofluor 0.91, VLA-4 allo ag 1, FPR binder 7 and FPRL1 binder 3.
For COc1cccc2sc(Nc3nnc(-c4ccccc4Cl)o3)nc12 the results were VLA-4 antagonist 73*, Jurkat autofluor 1 and VLA-4 allo ag 7.
Screening CC(C)Oc1ccc(C2C(C(=O)c3ccco3)=C(O)C(=O)N2Cc2cccnc2)cc1 (configuration not stated) returned FPR binder 16 and FPRL1 binder -2.
COc1ccc(CCN2C(=O)C3C4C=CC(C4)C3C2=O)cc1OC (configuration not stated) was read as VLA-4 antagonist -31, Jurkat autofluor 1.1, VLA-4 allo ag 2, FPR binder -2 and FPRL1 binder -2.
Screening Cc1ccc(-c2nc(NC(=O)CSc3nnnn3-c3ccccc3)ns2)cc1 returned VLA-4 antagonist 51*, Jurkat autofluor 1.2, VLA-4 allo ag -16, FPR binder 0 and FPRL1 binder 8.
`O=c1c2c(nc3c(-c4ccc(Cl)cc4)c[nH]n13)CCCC2` gave FPR binder 71* and FPRL1 binder 1.
Screening Cn1c(Cn2c(=O)sc3ccccc32)nnc1SCC(=O)NCc1ccccc1Cl returned VLA-4 antagonist -8, Jurkat autofluor 1, VLA-4 allo ag 6, FPR binder -11 and FPRL1 binder -8.
